UGM FP inh – blocks M. tuberculosis UGM enzyme. inhibition, % at 10 µM. 320,000 tested, 0.06% active. P9WIQ1. purified UGM, fluorescence polarization probe displacement; in the data active = inhibition above about 10%, passing the limit was not always enough
Rv3671c protease – Rv3671c (M. tuberculosis) protease inhibition; P9WHR9; inhibition, % at 5.96 µM; 320,000 tested, 0.048% active; in the data active = inhibition above about 38%;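 also: extracellular domain of Rv3671c used as enzyme; 0% = enzyme with DMSO and 100% = no enzyme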
TcdB inh – inhibitors of Clostridioides difficile toxin B glycohydrolase; TcdB glycohydrolase enzymatic assay, plate reader; 350,000 tested, 0.24% active; P18177; inhibition, % at 9.99 µM; in the data active = inhibition above about 10%
RecA intein inh – Mtb RecA intein splicing inhibition | P9WHJ3 | cell-free RecA intein splicing, fluorescence | inhibition, % (no concentration beside the values) | 290,000 tested, 0.75% active; in the data active = inhibition above about 30%;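 also: 0% = vehicle wells and 100% = reference inhibitor control wells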
FadD28 binding – blocks FadD28 binding to the bisubstrate probe | inhibition, % at 12.5 µM | 360,000 tested, 0.22% active | fluorescence polarization; in the data active = inhibition above about 8.5%, passing the limit was not always enough
BioA inh-1 – blocks M. tuberculosis BioA enzyme activity; purified M. tuberculosis BioA enzyme, plate reader; inhibition, % at 9.99 µM; AID 602481; 360,000 tested, 0.096% active; in the data active = inhibition above about 40%
BioA inh-2 – blocks M. tuberculosis BioA aminotransferase; shares compounds with BioA inh-1; purified BioA enzyme, plate reader, dose response; max activity, %; 310 tested, under 10 active;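 also: top concentration of the dilution series was 10 µM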
HepG2 tox 2 – kills HepG2 cells. shares compounds with BioA inh-1. 310 tested, under 10 active. HepG2 cytotoxicity, plate reader. max activity, %
3T3 cytotox 5 – cytotoxicity in NIH3T3 cells; shares compounds with BioA inh-1; plate reader; activity change, negative = cytotoxicity, % at 26 µM; 310 tested, under 10 active
Numbers without * were called inactive; i = inactive; ? = inconclusive; nt = no result shown; [ ] = another dose, or the depositor's remark. Rows were chosen to be rich in hits. Some 0.9% of all compounds tested hit in one or more screens of this group. Unless noted, no rule for the calls is given here.

SMILES | UGM FP inh | Rv3671c protease | TcdB inh | RecA intein inh | FadD28 binding | BioA inh-1 | BioA inh-2 | HepG2 tox 2 | 3T3 cytotox 5
O=C(C[C@@H]1C[C@H]2c3cc(NC(=O)c4cccnc4)ccc3O[C@H]2[C@@H](CO)O1)NCc1cc(F)ccc1F | nt | nt | 0 | nt | nt | 41* | 6 | i | 1[23.5 µM]
C=CS(=O)(=O)c1sc(Cl)c(N2CCOCC2)c1[N+](=O)[O-] | nt | nt | nt | 7 | -1 | nt | nt | nt | nt
O=C(C[C@H]1C[C@@H]2c3cc(NC(=O)c4cccnc4)ccc3O[C@@H]2[C@@H](CO)O1)NCC(F)(F)F | nt | nt | 0 | nt | nt | 44* | -5 | i | 0
Cc1noc(C)c1S(=O)(=O)N(C)C[C@H]1Oc2ccc(NC(=O)CCCCCC(=O)Nc3ccccc3N)cc2CC(=O)N([C@H](C)CO)C[C@@H]1C | nt | nt | 1 | nt | nt | nt | nt | nt | nt
Fc1ccc2[nH]c3c(NCCN4CCOCC4)ncnc3c2c1 | 0 | -10 | nt | -1 | -2 | 54* | 5 | ? | ?
CCOc1ccc(CCNC(=O)c2cnc(C)cn2)cc1OCC | 2 | -2 | 0 | -1 | nt | 69* | -6 | 27 | 6
CC(=O)c1ccc(N2CCN(C(=O)Cc3ccccc3)CC2)c(F)c1 | -1 | -5 | 1 | -7 | -2 | 55* | -5 | 20 | 2
O=C(O)C[C@@H]1C[C@H]2c3cc(NC(=O)C4CCC4)ccc3O[C@H]2[C@@H](CO)O1 | nt | nt | -1 | nt | nt | nt | nt | nt | nt
CCNC(=O)[C@H]1[C@H](CO)[C@H]2Cn3c(ccc(-c4ccccc4)c3=O)[C@H]2N1C(=O)Cc1cccnc1 | nt | nt | 0 | nt | nt | 40* | -2 | i | 10
COc1ccc(C(=O)Nc2cccnc2)cc1OC | -2 | 5 | nt | nt | 0 | 57* | -5 | 24 | -2
Cn1nnc2cc(C(=O)Nc3cccnc3)ccc21 | -2 | 2 | nt | 0 | -4 | 55* | -7 | 25 | 2
CCCc1cn(CC[C@@H]2CC[C@H](NC(=O)C3CC3)[C@@H](CO)O2)nn1 | nt | nt | 1 | nt | nt | 3 | nt | nt | nt
CN1c2ccc(-c3cccc(F)c3)cc2[C@H]2[C@H](CCN2C(=O)C2CCOCC2)[C@H]1CO | nt | nt | 2 | nt | nt | 76* | -3 | i | -1
CN(C)C(=O)C[C@@H]1C[C@@H]2c3cc(NC(=O)c4cccnc4)ccc3O[C@@H]2[C@@H](CO)O1 | nt | nt | 0 | nt | nt | 48* | -8 | i | -1
COc1ccc2c(C)cc(SCC(=O)Nc3cc(C(N)=O)cc(C(N)=O)c3)nc2c1 | -1 | -30 | 1 | -1 | -2 | 1 | nt | nt | nt
O=C(c1ccccc1F)N1CC[C@@H]2[C@H](CO)Nc3ccc(Br)cc3[C@@H]21 | nt | nt | -3 | nt | nt | 83* | -6 | i | 7
CN1c2ccc(-c3cccc(F)c3)cc2[C@H]2[C@H](CCN2C(=O)c2ccncc2)[C@H]1CO | nt | nt | nt | nt | nt | 95* | -11 | i | 2
CC(=O)c1ccc(N2CCN(C(=O)c3ccc(Br)cc3)CC2)c(F)c1 | -3 | -7 | nt | -1 | -3 | 93* | -6 | -11 | 2
CC(C)(C)[S@](=O)N1Cc2cc(C(=O)N3CCCCC3)nc(-c3cccc(-c4cccc(C#N)c4)c3)c2[C@@H]1CCO | nt | nt | 0 | nt | nt | 1 | nt | nt | nt
Cc1noc(C)c1S(=O)(=O)Nc1ccc2c(c1)CC(=O)N([C@@H](C)CO)C[C@@H](C)[C@H](CN(C)C(=O)Nc1cccc3ccccc13)O2 | nt | nt | 1 | nt | nt | 3 | nt | nt | nt
C[C@@H]1CN([C@H](C)CO)C(=O)c2cc(C#Cc3cccnc3)cnc2O[C@H]1CN(C)S(C)(=O)=O | nt | nt | 1 | nt | nt | 84* | -2 | i | -2
CCCNC(=O)[C@@H]1[C@@H](CO)[C@@H]2Cn3c(ccc(-c4ccccc4F)c3=O)[C@@H]2N1C(C)=O | nt | nt | -2 | nt | nt | nt | nt | nt | nt
O=C(Nc1ccc2nccnc2c1)c1cnccn1 | 0 | 0 | nt | -1 | -3 | 48* | -9 | 12 | -2
CC(Oc1ccc2c(-c3ccccc3)cc(=O)oc2c1)C(=O)NCc1ccccn1 (stereo not given) | 0 | 1 | 2 | nt | -2 | 42* | -6 | 6 | -10
Cc1[nH]nc2c1C(c1ccc(F)cc1)C(C#N)=C(N)O2 (stereo not given) | 2 | -4 | nt | nt | -3 | -1 | nt | nt | nt
SMILES | UGM FP inh | Rv3671c protease | TcdB inh | RecA intein inh | FadD28 binding | BioA inh-1 | BioA inh-2 | HepG2 tox 2 | 3T3 cytotox 5
Cc1ccc(-n2c(=S)sc3c(=O)n(-c4ccccc4C)c(SCC(=O)O)nc32)cc1C | 0 | -8 | 1 | -25 | 0 | 2 | nt | nt | nt
O=C(C[C@@H]1CC[C@@H]2[C@H](COC[C@@H](O)CN2C(=O)c2ccc3c(c2)OCO3)O1)NCCN1CCCCC1 | nt | nt | -1 | nt | nt | -1 | nt | nt | nt
COc1ccc(CNc2ncnc3c2[nH]c2ccccc23)cc1 | 0 | -1 | 1 | 6 | -3 | 11 | nt | nt | nt
Cc1ccc(C)c(Sc2ccc(NC(=O)CCN3C(=O)NC4(CCCC4)C3=O)cc2)c1 | 3 | -30 | 2 | nt | -10 | 0 | nt | nt | nt
COc1ccc(NC(=O)c2ccc(S(=O)(=O)N(C)C)cc2)cc1OC | 0 | 0 | nt | -2 | -3 | 43* | -8 | -5 | -5
CCOCCCNC(=O)CSc1nc2nc(C)c(Cc3ccccc3)c(C)n2n1 | -2 | 8 | 2 | -1 | -1 | 76* | -8 | 12 | -10
O=C(c1ccccc1F)N1CCN(c2ccc([N+](=O)[O-])c3ncccc23)CC1 | nt | -6 | nt | 23 | -4 | nt | nt | nt | nt
O=C(c1cccc(F)c1)N1CC[C@@H]2[C@@H](CO)Nc3ccc(-c4cccc(F)c4)cc3[C@@H]21 | nt | nt | nt | nt | nt | 98* | -11 | i | -9
CC(=O)c1ccc(N2CCN(S(=O)(=O)c3c(C(=O)N4CCCC4)c(C)n(C)c3C)CC2)cc1 | -2 | 2 | 1 | -1 | 0 | 42* | -3 | -5 | 13
COCCNC(=O)C[C@H]1C[C@@H]2c3cc(NC(=O)Nc4ccccc4)ccc3O[C@@H]2[C@@H](CO)O1 | nt | nt | -1 | nt | nt | 2 | nt | nt | nt
C[C@H]1CN([C@@H](C)CO)C(=O)c2cccc(NS(=O)(=O)c3cn(C)cn3)c2O[C@H]1CN(C)C(=O)Nc1ccc(C(F)(F)F)cc1 | nt | nt | 0 | nt | nt | -1 | nt | nt | nt
CCC(=O)Nc1ccc2c(c1)C(=O)N(C)C[C@H](OC)[C@@H](C)CN(Cc1ccncc1)[C@H](C)CO2 | nt | nt | nt | nt | nt | -3 | nt | nt | nt
O=C1CCC(=O)c2ccc3c4c(ccc1c24)CC3 | nt | nt | 0 | nt | -1 | -1 | nt | nt | nt
CC(=O)OCn1ncc(N2CCOCC2)c(Br)c1=O | 0 | -2 | 1 | 0 | -1 | -2 | nt | nt | nt
COc1ccc(C(=O)Nc2ccc(Cn3ccnc3)cc2)cc1OC | 0 | 0 | 1 | 0 | -2 | 44* | -3 | 19 | 3
CC(=O)N1[C@@H]2c3ccc(-c4cccnc4)c(=O)n3C[C@@H]2[C@@H](CO)[C@@H]1C(=O)NCc1ccccc1Cl | nt | nt | 0 | nt | nt | 85* | 9 | i | -9
